Drawing on ChEMBL document CHEMBL3988442, “University of Dundee, Small-Polar-MMV Screening Library” (2021), this text covers Percent Effect for 11 molecules.

Common to all, as to parameters: scale not given: direction of the effect not stated beside the values
For test [1], the target named is Protein translocase subunit SecA (Escherichia coli (strain K12)) (UniProt P10408). Description: Assay to Identify E. coli SecA ATPase Inhibitors. Format: functional. As to conditions: 30 µM.
In test [2] the target is T1, Ubiquitin-activating enzyme e1, putative (Leishmania donovani (strain BPK282A1)) (UniProt E9BSI1).
T1 sequence (whole entry): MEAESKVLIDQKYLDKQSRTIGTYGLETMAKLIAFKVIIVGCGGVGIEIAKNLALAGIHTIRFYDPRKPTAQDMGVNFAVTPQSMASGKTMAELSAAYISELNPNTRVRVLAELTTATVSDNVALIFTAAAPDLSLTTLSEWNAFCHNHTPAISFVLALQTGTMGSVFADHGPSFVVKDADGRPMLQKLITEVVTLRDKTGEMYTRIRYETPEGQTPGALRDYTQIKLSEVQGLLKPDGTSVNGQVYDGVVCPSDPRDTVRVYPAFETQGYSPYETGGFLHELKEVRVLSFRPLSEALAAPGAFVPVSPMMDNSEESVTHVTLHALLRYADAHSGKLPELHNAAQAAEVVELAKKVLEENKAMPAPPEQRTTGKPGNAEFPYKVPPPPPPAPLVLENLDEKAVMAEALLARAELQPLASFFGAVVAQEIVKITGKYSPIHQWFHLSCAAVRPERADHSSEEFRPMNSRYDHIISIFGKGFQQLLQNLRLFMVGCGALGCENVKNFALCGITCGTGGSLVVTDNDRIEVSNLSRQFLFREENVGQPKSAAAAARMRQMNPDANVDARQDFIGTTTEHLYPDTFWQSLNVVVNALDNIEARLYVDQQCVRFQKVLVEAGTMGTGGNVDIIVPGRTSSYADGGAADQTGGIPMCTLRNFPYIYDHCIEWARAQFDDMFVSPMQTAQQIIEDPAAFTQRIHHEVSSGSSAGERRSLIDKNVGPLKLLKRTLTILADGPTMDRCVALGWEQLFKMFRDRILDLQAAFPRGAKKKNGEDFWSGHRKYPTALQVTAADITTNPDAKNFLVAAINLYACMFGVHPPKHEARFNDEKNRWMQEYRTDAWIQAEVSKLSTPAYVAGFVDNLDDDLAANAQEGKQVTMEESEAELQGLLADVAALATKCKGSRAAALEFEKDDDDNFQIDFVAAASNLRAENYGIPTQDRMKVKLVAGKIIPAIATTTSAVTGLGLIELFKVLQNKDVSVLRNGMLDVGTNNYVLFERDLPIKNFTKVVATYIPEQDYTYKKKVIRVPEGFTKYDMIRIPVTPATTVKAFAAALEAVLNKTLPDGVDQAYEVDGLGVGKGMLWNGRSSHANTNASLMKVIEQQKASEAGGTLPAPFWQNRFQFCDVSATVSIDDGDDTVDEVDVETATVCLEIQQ
Nature of the test: Leishmania donovani Ubiquitin Activating Enzyme (LdE1). As to conditions: 30 µM. In kind it is functional.

In test [3] the target is AMP-activated protein kinase, AMPK (Homo sapiens) (UniProt P54646+O43741+P54619+Q9UGJ0+Q9Y478+Q13131+Q9UGI9). Nature of the test: AMP-dependent Kinase enzyme assay. An in vitro enzyme assay that detects ADP turnover that is directly proportional to AMPK activity. This uses naive AMPK that is activated during the assay with MK-8722. Format: functional. As to conditions: 30 µM.

Test [4] has as its target Sialic acid-binding Ig-like lectin 9 (Homo sapiens) (UniProt Q9Y336). Description: Hs-Siglec9 ALPHAscreen SOP 20170721. As to conditions: 10 µM.
For test [5], the system named is Trypanosoma cruzi. Description: Trypanosoma cruzi phosphomannomutase and mannose-1-phosphate guanylyltransferase assay. Format: functional. As to conditions: 10 µM.
Test [6] addresses T2, Arginase-2, mitochondrial (Homo sapiens) (UniProt P78540).
T2 sequence (whole entry): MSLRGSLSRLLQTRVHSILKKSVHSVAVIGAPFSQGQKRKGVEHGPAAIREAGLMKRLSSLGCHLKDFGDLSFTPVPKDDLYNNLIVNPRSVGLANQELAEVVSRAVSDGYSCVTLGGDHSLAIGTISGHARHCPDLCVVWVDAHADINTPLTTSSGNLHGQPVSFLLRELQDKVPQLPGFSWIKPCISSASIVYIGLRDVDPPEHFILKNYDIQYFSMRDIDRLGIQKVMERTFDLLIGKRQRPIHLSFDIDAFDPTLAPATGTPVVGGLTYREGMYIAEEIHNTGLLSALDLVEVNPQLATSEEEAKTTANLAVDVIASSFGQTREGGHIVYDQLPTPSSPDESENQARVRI
Description: in vitro enzyme assay to detect the production of urea directly proportional to the activity of Arginase II. Also: in the data most compounds retested in dose-response had high values. In kind it is functional. As to conditions: 33.3 µM.

Test [7] concerns the target T3, Proteasome subunit beta (Trypanosoma cruzi) (UniProt O96673).
T3 sequence (whole entry): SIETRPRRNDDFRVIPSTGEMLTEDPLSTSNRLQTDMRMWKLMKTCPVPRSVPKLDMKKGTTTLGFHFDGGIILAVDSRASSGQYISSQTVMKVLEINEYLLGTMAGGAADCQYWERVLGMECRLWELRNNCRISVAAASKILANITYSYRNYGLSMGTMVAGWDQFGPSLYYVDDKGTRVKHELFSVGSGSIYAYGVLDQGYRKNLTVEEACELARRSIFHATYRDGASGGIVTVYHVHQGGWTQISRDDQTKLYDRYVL
Description: Trypanosoma cruzi proteasome chymotrypsin-like activity (TcProtChymo) assay. Also: in the data most compounds retested in dose-response had high values. The note with it: 9.37 µM. Format: functional.

The species named for test [8] is Homo sapiens. Description: To identify inhibition of the IFN signalling (Jak-Stat) pathway via expression of an eGFP reporter gene under the control of an IFN-stimulated response element (ISRE) containing MxA promoter. The note with it: 30 µM. In kind it is functional.
Test [9] addresses T4, Tyrosyl-tRNA synthetase, putative (Trypanosoma cruzi (strain CL Brener)) (UniProt Q4DSP6).
T4 sequence (whole entry): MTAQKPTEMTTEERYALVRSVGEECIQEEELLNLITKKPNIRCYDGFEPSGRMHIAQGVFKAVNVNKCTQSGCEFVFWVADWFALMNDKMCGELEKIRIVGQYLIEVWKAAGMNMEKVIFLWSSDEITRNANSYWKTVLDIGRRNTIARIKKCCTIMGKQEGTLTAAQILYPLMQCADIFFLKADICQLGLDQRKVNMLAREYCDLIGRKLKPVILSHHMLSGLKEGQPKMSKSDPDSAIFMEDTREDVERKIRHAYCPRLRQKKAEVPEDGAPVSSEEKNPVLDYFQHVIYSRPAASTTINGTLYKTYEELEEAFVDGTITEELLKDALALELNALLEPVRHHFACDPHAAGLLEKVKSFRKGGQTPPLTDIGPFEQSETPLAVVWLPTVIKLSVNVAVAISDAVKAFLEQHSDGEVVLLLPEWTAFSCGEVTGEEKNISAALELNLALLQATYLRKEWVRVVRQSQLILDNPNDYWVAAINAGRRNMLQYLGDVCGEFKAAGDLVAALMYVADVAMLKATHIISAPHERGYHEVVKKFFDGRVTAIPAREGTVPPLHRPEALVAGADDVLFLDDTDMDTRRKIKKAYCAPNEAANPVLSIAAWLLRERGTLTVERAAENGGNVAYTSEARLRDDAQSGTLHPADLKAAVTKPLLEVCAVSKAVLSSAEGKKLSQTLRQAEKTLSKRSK
Nature of the test: Trypanosoma cruzi tyrosyl tRNA synthetase (TcYRS) _High Tyrosine SOP. Also: in the data most compounds retested in dose-response had high values. In kind it is functional. As to conditions: 30 µM.

Test [10] addresses T4, Tyrosyl-tRNA synthetase, putative (Trypanosoma cruzi (strain CL Brener)). Nature of the test: Trypanosoma cruzi tyrosyl tRNA synthetase (TcYRS) SOP. The note with it: 30 µM. In kind it is functional.
In test [11] the target is Chromo domain-containing protein 1 (Saccharomyces cerevisiae (strain ATCC 204508 / S288c) (Baker's yeast)) (UniProt P32657). Nature of the test: ScCHD-1 Enzyme Inhibition Assay. Also: in the data most compounds retested in dose-response had high values. Format: functional. The note with it: 30 µM.

For some of these results: Entries with a potency or affinity are not part of this list.

Chain of Chromo domain-containing protein 1 (Saccharomyces cerevisiae (strain ATCC 204508 / S288c) (Baker's yeast)) (P32657 whole entry, the tested form may be a part): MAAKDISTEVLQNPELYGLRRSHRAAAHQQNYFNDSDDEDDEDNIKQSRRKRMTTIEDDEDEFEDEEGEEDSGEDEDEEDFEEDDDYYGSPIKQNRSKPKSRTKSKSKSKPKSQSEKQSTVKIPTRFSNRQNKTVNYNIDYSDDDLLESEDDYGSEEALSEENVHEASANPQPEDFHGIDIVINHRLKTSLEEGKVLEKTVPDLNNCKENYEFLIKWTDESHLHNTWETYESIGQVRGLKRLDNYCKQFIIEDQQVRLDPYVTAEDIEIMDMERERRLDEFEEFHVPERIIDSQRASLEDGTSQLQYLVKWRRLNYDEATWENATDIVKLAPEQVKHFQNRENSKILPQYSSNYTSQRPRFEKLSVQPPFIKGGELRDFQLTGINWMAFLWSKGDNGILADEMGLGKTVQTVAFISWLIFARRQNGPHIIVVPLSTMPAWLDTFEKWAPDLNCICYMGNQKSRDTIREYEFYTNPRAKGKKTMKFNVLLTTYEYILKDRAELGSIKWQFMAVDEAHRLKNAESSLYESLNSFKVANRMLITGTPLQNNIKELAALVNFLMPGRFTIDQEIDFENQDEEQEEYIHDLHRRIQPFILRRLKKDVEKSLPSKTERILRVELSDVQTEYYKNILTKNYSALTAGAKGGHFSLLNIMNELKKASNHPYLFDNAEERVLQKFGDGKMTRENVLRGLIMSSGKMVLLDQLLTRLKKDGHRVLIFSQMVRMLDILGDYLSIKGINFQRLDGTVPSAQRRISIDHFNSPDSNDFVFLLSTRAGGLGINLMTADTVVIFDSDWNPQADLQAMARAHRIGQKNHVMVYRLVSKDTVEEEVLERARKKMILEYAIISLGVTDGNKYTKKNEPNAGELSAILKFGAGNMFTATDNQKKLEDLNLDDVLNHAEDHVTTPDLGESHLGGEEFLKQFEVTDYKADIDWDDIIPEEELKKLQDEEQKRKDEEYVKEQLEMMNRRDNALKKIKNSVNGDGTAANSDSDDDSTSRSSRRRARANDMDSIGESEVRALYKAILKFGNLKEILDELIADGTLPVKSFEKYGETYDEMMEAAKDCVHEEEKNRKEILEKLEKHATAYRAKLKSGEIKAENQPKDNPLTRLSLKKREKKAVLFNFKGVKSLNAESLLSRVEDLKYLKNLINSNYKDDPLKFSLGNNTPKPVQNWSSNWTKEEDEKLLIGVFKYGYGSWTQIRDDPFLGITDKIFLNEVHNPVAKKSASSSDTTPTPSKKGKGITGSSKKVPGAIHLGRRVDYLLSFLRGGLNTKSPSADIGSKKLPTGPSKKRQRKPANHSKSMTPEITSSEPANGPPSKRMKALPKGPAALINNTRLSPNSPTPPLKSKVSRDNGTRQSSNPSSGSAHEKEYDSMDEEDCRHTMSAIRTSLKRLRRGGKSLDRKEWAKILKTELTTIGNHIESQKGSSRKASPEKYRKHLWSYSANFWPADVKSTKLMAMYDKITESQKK
Chain of Protein translocase subunit SecA (Escherichia coli (strain K12)) (P10408 whole entry): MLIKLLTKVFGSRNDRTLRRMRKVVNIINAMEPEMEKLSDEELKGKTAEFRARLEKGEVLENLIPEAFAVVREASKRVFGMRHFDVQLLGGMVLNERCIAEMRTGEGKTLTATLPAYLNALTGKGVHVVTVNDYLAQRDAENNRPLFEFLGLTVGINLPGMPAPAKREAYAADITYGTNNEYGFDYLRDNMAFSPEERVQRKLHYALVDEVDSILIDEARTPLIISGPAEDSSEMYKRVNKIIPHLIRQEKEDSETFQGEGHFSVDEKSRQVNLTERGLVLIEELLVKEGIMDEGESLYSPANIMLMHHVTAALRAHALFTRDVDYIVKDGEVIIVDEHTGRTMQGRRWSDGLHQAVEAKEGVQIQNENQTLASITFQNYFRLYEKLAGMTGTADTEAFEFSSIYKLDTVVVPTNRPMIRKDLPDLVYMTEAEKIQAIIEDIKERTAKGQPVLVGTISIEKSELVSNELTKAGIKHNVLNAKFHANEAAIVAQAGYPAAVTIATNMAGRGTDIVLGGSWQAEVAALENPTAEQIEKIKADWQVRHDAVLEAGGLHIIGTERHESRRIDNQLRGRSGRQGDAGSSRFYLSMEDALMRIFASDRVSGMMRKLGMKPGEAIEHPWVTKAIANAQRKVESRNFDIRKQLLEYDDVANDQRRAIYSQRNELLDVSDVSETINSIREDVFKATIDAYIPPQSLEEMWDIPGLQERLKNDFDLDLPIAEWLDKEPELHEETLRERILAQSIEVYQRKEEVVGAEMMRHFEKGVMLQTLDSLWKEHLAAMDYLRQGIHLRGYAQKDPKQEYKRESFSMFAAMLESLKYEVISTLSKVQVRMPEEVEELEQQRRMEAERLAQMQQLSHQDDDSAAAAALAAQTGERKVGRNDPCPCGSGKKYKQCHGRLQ
Chain of Sialic acid-binding Ig-like lectin 9 (Homo sapiens) (Q9Y336 whole entry): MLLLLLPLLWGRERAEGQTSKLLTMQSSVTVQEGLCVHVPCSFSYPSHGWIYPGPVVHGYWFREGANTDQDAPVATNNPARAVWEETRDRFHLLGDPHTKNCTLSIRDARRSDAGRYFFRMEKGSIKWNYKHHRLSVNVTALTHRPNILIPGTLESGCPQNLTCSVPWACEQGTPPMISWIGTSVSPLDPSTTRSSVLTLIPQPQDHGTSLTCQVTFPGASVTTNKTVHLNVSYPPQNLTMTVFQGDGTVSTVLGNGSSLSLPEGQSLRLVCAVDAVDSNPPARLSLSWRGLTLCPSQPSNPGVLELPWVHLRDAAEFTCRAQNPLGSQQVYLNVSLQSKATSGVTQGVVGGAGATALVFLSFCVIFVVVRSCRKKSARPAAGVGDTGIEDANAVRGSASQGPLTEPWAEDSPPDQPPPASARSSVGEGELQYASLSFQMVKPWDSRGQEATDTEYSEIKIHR

For `c1cnc(NCc2noc3c2CN(CCN2CCCC2)CC3)nc1`, the Percent Effect in test [1] is -1.82%; in test [2], 8%; in test [3], -2.08%; in [4], 10.5%; in test [5], 3.48%; in test [6] it was -47.5%. The Percent Effect in test [7] is 18.1%; in test [8], -3.46%; in test [9], 6.25%; in test [10], 22.5%; in [11], -8.39%.
`Cc1nc(C)n(CC2CCCCN2CCC(=O)Nc2cc(C)on2)n1` (stereo unspecified): the Percent Effect in test [1] is -3.16%; in test [2], 6.33%; in [3], 3.99%; in test [4], 1.14%; in [5] it was -1.13%; in [6], -0.645%. Besides, the Percent Effect in test [7] was 11%; in [8], 5.13%; in [9], -7.29%; in test [10] it was 12.7%; in test [11] it was -9.87%.
In the case of `c1cnn(CC2CCCN2c2ncnc3sccc23)c1` (stereo unspecified), the Percent Effect in test [1] is -5.43%; in [2] it was -2.7%; in test [3], 2.65%; in test [4], 6.51%; in [5], -2.14%; in [6], 3.14%. The Percent Effect in test [7] is -1.44%; in [8] it was 66.4%; in test [9], 2.97%; in test [10], -25.6%; in test [11] it was 11.4%.
On to `O=C(Nc1cccc(CN2CCOC2=O)c1)N1CCSCC1`, for which the Percent Effect was -1.53% in [1]; 12.5% in test [2]; -15.6% in test [3]; 9.65% in [4]; 2.04% in [5]; 3.09% in test [6]. Also, the Percent Effect in test [7] was 23.3%; in test [8], -2.05%; in [9], 8.42%; in [10], 15.4%; in [11], 83.9%.
`CCOCCC(=O)N1CCCN(Cc2csc(CC)n2)CC1`: the Percent Effect is -0.651% in [1]; 3.8% in test [2]; 1.45% in test [3]; 3.57% in test [4]; -1.74% in test [5]; 2.37% in test [6]. Also, the Percent Effect is 25.7% in test [7]; 7.51% in test [8]; 6.25% in test [9]; 10.1% in [10]; -30.1% in [11].
Turning to `CCC(O)CN1CCN(C(=O)c2ccnc(N(C)C)c2)CC1` (stereo unspecified), the Percent Effect in test [1] is -1.16%; in test [2], 5.41%; in test [3] it was -5.16%; in [4], 13%; in [5] it was 6.37%; in test [6], 14.3%. Also, the Percent Effect was 4.83% in test [7]; -0.0962% in [8]; 1.59% in [9]; 12.2% in test [10]; -4.75% in test [11].
On to `Nc1nccc(NCc2cc3n(n2)CCCN(C2CCCCC2)C3)n1`, for which the Percent Effect was -1.87% in test [1]; 13.7% in [2]; -1.77% in [3]; 1.73% in test [4]; -0.198% in [5]; -1.2% in test [6]. The Percent Effect in [7] is 24.4%; in [8], 2.07%; in [9], 9.38%; in test [10] it was 23.5%; in [11], -4.35%.
Turning to `CCOC(=O)C1CCN(C(=O)Cn2ccc3cc(Br)ccc32)CC1`, the Percent Effect in test [1] was -3.71%; in [2], 14.7%; in test [3] it was -7.58%; in test [4], -2.58%; in test [5], 6.29%; in test [6], -0.88%. Further, the Percent Effect in test [7] is 9.43%; in test [8], 4.34%; in [9], 1.06%; in [10], 10.3%; in test [11], -13.5%.
As to `Cc1occc1C(=O)N1CCc2ncnc(-c3cnn(C)c3)c2CC1`, the Percent Effect is -2.67% in [1]; -5.41% in [2]; -4.37% in test [3]; 0.728% in [4]; 6.75% in [5]; -1.24% in test [6]. Moreover, the Percent Effect is 4.21% in [7]; 4.88% in test [8]; 1.07% in test [9]; 3.7% in [10]; -4.52% in test [11].
For the molecule `Cc1cc(CNCc2c(C)nn(C)c2N2CCOCC2)no1`, the Percent Effect in [1] is -3.31%; in test [2] it was 10.5%; in [3], -9.93%; in [4], 7.93%; in [5] it was 7.14%; in test [6] it was 3.06%. In addition, the Percent Effect in test [7] is 3.68%; in [8], -11.7%; in test [9] it was 3.43%; in test [10], 19.5%; in [11], -11%.
For `Cn1cccc1C(=O)N1CCN(Cc2ccncc2)c2ncccc2C1`, the Percent Effect in test [1] is 1.82%; in test [2], 13.3%; in test [3], 9.01%; in test [4], 8.59%; in test [5] it was -4.83%; in [6] it was -57.2%. The Percent Effect in [7] is 12.1%; in [8] it was 13.8%; in [9], 8.33%; in test [10] it was 10%; in [11] it was -5.07%.
